What all share (settings): mRNA level, 48 h; actives raise or lower the signal
Read-out in one assay: MYC, MYC (gene 4609)
The experiment in a line: LTEA_HepaRG_MYC: Life Technologies and Expression Analysis (LTEA) Assay for MYC using HepaRG (AID 2283518). An outline of the steps:
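qRT-PCR read-out of MYC transcript (Fluidigm TaqMan, housekeeping-normalized) after 48 h chemical exposure of HepaRG cells; eight concentrations, top 100 uM, half-log steps. Bidirectional curve fitting against 0.5% DMSO vehicle baseline.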

Read-out in assay [1]: Paternally Expressed 10 (PEG10), PEG10 (gene 23089)
In words: LTEA_HepaRG_PEG10: Life Technologies and Expression Analysis (LTEA) Assay for Paternally Expressed 10 (PEG10) using HepaRG (AID 2283520).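 On AC50: differentiated HepaRG human liver cells in serum-free induction medium with 0.5% DMSO; PEG10 transcript by qRT-PCR normalised to ACTB GAPDH and POLR2A.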 In a few lines: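 qRT-PCR read-out: PEG10 mRNA normalised to three housekeeping genes, fitted bidirectionally against 0.5% DMSO vehicle. HepaRG cells received test chemicals for 48 h in serum-free induction medium, 8 points, top 100 uM, half-log steps.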

Read-out in assay [2]: Nuclear factor NF-kappa-B p105 subunit (Homo sapiens) (UniProt P19838)
The experiment in a line: LTEA_HepaRG_NFKB1: Life Technologies and Expression Analysis (LTEA) Assay for Nuclear Factor Kappa B Subunit 1 (NFKB1) using HepaRG (AID 2283521).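 Further: differentiated human HepaRG liver cells in serum-free induction medium.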 An outline of the steps: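 NFKB1 transcript was measured by TaqMan qRT-PCR on Fluidigm arrays, normalised to three housekeeping genes and fitted in both directions against 0.5% DMSO. HepaRG cells were dosed in duplicate for 48 h in serum-free induction medium, eight half-log steps from 100 uM.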

Read-out in assay [3]: Protein phosphatase 2A (PPP2R4), PTPA (gene 5524)
In words: LTEA_HepaRG_PPP2R4: Life Technologies and Expression Analysis (LTEA) Assay for Protein phosphatase 2A (PPP2R4) using HepaRG (AID 2283522). In a few lines:
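HepaRG, 48 h exposure, 8-pt half-log series from 100 uM, 0.5% DMSO vehicle, duplicates. Readout: PPP2R4 mRNA, Fluidigm qRT-PCR, housekeeping-normalized. Bidirectional curve fit vs DMSO baseline.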

Read-out in assay [4]: Phosphatase and tensin (PTEN), PTEN (gene 5728)
The experiment in a line: LTEA_HepaRG_PTEN: Life Technologies and Expression Analysis (LTEA) Assay for Phosphatase and tensin (PTEN) using HepaRG (AID 2283523). In a few lines: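 HepaRG, 48 h exposure, 8-pt half-log series from 100 uM top, 0.5% DMSO vehicle, duplicates. Readout: Fluidigm qRT-PCR of PTEN transcript; housekeeping normalization (ACTB, GAPDH, POLR2A). Gain or loss fitted relative to DMSO baseline.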

Read-out in assay [5]: solute carrier (SLC22A1), SLC22A1 (gene 6580)
The experiment in a line: LTEA_HepaRG_SLC22A1: Life Technologies and Expression Analysis (LTEA) Assay for solute carrier (SLC22A1) using HepaRG (AID 2283524). In a few lines: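 qRT-PCR readout (TaqMan, Fluidigm arrays) of SLC22A1 transcript, normalized to three housekeeping genes; bidirectional curve fit relative to 0.5% DMSO vehicle. Differentiated human HepaRG cells, 48 h chemical exposure, top concentration 100 uM, half-log steps, eight points.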

Read-out in assay [6]: Pyruvate Dehydrogenase Kinase 4 (PDK4), PDK4 (gene 5166)
The experiment in a line: LTEA_HepaRG_PDK4: Life Technologies and Expression Analysis (LTEA) Assay for Pyruvate Dehydrogenase Kinase 4 (PDK4) using HepaRG (AID 2283525). In a few lines:
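HepaRG (human liver line), 48 h chemical exposure, 8-pt half-log CRC top 100 uM, 0.5% DMSO vehicle, duplicates. Readout: TaqMan qRT-PCR of PDK4 mRNA, housekeeping-normalized; gain/loss fit relative to DMSO baseline.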

Read-out in assay [7]: NAD(P)H dehydrogenase [quinone] 1 (NQO1), NQO1 (gene 1728)
The experiment in a line: LTEA_HepaRG_NQO1: Life Technologies and Expression Analysis (LTEA) Assay for NAD(P)H dehydrogenase [quinone] 1 (NQO1) using HepaRG (AID 2283526). In a few lines: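 qRT-PCR read-out (Fluidigm TaqMan), normalized to three housekeeping genes, after 48 h chemical exposure of HepaRG cells. Concentrations: eight points, top 100 uM, half-log steps, 0.5% DMSO vehicle. Gain or loss of signal fitted relative to DMSO.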

Read-out in assay [8]: Nuclear factor erythroid 2-related factor 2 (Homo sapiens) (UniProt Q16236)
The experiment in a line: LTEA_HepaRG_NFE2L2: Life Technologies and Expression Analysis (LTEA) Assay for Nuclear factor erythroid 2-related factor 2 (NFE2L2) Transcription Factor using HepaRG (AID 2283527). An outline of the steps:
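HepaRG, 48 h dosing, 8-pt half-log series from 100 uM in 0.5% DMSO, duplicates. Read-out: NFE2L2 mRNA by qRT-PCR (ACTB/GAPDH/POLR2A normalization). Bidirectional curve fit vs DMSO baseline.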

Read-out in assay [9]: succinate dehydrogenase complex iron sulfur subunit B (SDHB), SDHB (gene 6390)
The experiment in a line: LTEA_HepaRG_SDHB: Life Technologies and Expression Analysis (LTEA) Assay for succinate dehydrogenase complex iron sulfur subunit B (SDHB) using HepaRG (AID 2283528). In a few lines: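 SDHB transcript level read by TaqMan qRT-PCR, housekeeping-normalised (ACTB, GAPDH, POLR2A), after 48 h chemical treatment of plated HepaRG cells; eight concentrations top 100 uM, half-log steps, 0.5% DMSO, duplicates; fitted both directions against DMSO.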

Read-out in assay [10]: Signal transducer and activator of transcription 3 (Homo sapiens) (UniProt P40763)
In words: LTEA_HepaRG_STAT3: Life Technologies and Expression Analysis (LTEA) Assay for Signal transducer and activator of transcription (STAT3) using HepaRG (AID 2283529). In a few lines: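 HepaRG, 48 h exposure, 8-pt half-log series (top 100 uM), 0.5% DMSO vehicle, duplicates. Readout: STAT3 transcript by Fluidigm qRT-PCR, housekeeping-normalized; bidirectional fit vs DMSO baseline.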

Read-out in assay [11]: solute carrier (SLCO1B1), SLCO1B1 (gene 10599)
In words: LTEA_HepaRG_SLCO1B1: Life Technologies and Expression Analysis (LTEA) Assay for solute carrier (SLCO1B1) using HepaRG (AID 2283530). In a few lines:
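SLCO1B1 transcript read by qRT-PCR (Fluidigm arrays), normalized to three housekeeping genes, after 48 h chemical exposure of HepaRG cells; bidirectional concentration-response fitting versus 0.5% DMSO baseline. Eight-point half-log series, maximum 100 uM.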

Read-out in assay [12]: sulfotransferase 2A1 (SULT2A1), SULT2A1 (gene 6822)
The experiment in a line: LTEA_HepaRG_SULT2A1: Life Technologies and Expression Analysis (LTEA) Assay for sulfotransferase 2A1 (SULT2A1) using HepaRG (AID 2283531). In a few lines:
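HepaRG, 48 h chemical exposure, 8-pt half-log curve from 100 uM in 0.5% DMSO, duplicates. Readout: TaqMan qRT-PCR of SULT2A1 mRNA, housekeeping-normalized. Bidirectional fit vs DMSO baseline.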

Read-out in assay [13]: Transforming Growth Factor (TGFA), TGFA (gene 7039)
The experiment in a line: LTEA_HepaRG_TGFA: Life Technologies and Expression Analysis (LTEA) Assay for Transforming Growth Factor (TGFA) using HepaRG (AID 2283532). In a few lines: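 qRT-PCR read-out of TGFA transcript, normalized to three housekeeping genes, fitted bidirectionally against 0.5% DMSO baseline. Human HepaRG cultures received chemicals for 48 h at eight half-log concentrations, top 100 uM.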

Read-out in another assay: TIMP1, TIMP1 (gene 7076)
The experiment in a line: LTEA_HepaRG_TIMP1: Life Technologies and Expression Analysis (LTEA) Assay for TIMP1 using HepaRG (AID 2283534). An outline of the steps:
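HepaRG, 48 h exposure, 8-pt half-log series from 100 uM in 0.5% DMSO, duplicates; TIMP1 transcript by Fluidigm qRT-PCR, housekeeping-normalized; bidirectional curve fit vs DMSO baseline.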

Read-out in assay [14]: Tumor necrosis factor receptor 1 (TNFRSF1A), TNFRSF1A (gene 7132)
The experiment in a line: LTEA_HepaRG_TNFRSF1A: Life Technologies and Expression Analysis (LTEA) Assay for Tumor necrosis factor receptor 1 (TNFRSF1A) using HepaRG (AID 2283535). An outline of the steps:
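HepaRG, 48 h plating then 48 h chemical exposure, serum-free induction media; 8-pt CRC from 100 uM, half-log, 0.5% DMSO vehicle, duplicates. Readout: TaqMan qRT-PCR (Fluidigm), housekeeping-gene normalized; bidirectional fit vs DMSO.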

Read-out in assay [15]: Thyroid Hormone Responsive (THRSP), THRSP (gene 7069)
In words: LTEA_HepaRG_THRSP: Life Technologies and Expression Analysis (LTEA) Assay for Thyroid Hormone Responsive (THRSP) using HepaRG (AID 2283536). An outline of the steps:
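qRT-PCR read-out (Fluidigm TaqMan), housekeeping-normalized (ACTB/GAPDH/POLR2A). HepaRG, 48 h chemical exposure, 8-pt half-log series from 100 uM in 0.5% DMSO, duplicates. Bidirectional curve fit vs 0.5% DMSO baseline.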

Read-out in assay [16]: Cellular tumor antigen p53 (Homo sapiens) (UniProt P04637)
The experiment in a line: LTEA_HepaRG_TP53: Life Technologies and Expression Analysis (LTEA) Assay for Tumor Protein P53 (TP53) using HepaRG (AID 2283537). In a few lines: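 TP53 transcript measured by qRT-PCR, normalized to three housekeeping genes, after 48 h treatment of human HepaRG cultures with chemicals from 100 uM downward in half-log steps (0.5% DMSO vehicle, serum-free induction medium). Up- or down-regulation fitted against DMSO.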

Read-out in assay [17]: matrix metalloproteinase-3 (MMP3), MMP3 (gene 4314)
In words: LTEA_HepaRG_MMP3: Life Technologies and Expression Analysis (LTEA) Assay for matrix metalloproteinase-3 (MMP3) using HepaRG (AID 2283519). In a few lines: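 qRT-PCR read-out of MMP3 mRNA (normalised to three housekeeping genes) in HepaRG liver cells after 48 h chemical exposure; 8-point half-log series, top 100 uM, 0.5% DMSO vehicle. Bidirectional curve fitting against DMSO baseline.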

Read-out in assay [18]: Transforming Growth Factor (TGFB1), TGFB1 (gene 7040)
In words: LTEA_HepaRG_TGFB1: Life Technologies and Expression Analysis (LTEA) Assay for Transforming Growth Factor (TGFB1) Transporter using HepaRG (AID 2283533). An outline of the steps:
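qRT-PCR readout of TGFB1 transcript in HepaRG lysates, normalized to three housekeeping genes; gain or loss of signal fitted relative to 0.5% DMSO vehicle. Exposure: 48 h, 8-point curve from 100 uM, duplicate wells.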

Activity calls are given as the source filed them. How the source made its calls: active means hit-call score of the fitted dose curve at least 0.9, where 1 is the maximum; inactive means score below 0.9.

The AC50 is the midpoint of the concentration-response curve, whichever way the signal moves.

Nuclear factor erythroid 2-related factor 2 (Homo sapiens), sequence (Q16236 whole entry, looked up): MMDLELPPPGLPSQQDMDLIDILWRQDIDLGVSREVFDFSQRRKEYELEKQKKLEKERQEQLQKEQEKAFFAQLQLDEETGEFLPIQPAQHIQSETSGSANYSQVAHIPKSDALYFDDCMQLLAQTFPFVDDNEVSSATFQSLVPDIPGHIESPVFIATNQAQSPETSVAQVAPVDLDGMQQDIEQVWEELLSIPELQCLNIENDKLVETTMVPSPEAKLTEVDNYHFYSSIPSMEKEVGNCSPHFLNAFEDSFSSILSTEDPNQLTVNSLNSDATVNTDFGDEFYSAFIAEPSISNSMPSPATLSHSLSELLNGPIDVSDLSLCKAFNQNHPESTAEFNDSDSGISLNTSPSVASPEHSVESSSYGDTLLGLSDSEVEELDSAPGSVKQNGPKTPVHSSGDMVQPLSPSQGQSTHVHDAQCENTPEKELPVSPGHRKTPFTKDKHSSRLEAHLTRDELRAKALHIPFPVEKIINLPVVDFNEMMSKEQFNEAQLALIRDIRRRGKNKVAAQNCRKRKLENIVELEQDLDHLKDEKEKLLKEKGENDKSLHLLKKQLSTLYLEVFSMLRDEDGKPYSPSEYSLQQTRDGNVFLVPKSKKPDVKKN
Signal transducer and activator of transcription 3 (Homo sapiens), sequence (P40763 whole entry, looked up): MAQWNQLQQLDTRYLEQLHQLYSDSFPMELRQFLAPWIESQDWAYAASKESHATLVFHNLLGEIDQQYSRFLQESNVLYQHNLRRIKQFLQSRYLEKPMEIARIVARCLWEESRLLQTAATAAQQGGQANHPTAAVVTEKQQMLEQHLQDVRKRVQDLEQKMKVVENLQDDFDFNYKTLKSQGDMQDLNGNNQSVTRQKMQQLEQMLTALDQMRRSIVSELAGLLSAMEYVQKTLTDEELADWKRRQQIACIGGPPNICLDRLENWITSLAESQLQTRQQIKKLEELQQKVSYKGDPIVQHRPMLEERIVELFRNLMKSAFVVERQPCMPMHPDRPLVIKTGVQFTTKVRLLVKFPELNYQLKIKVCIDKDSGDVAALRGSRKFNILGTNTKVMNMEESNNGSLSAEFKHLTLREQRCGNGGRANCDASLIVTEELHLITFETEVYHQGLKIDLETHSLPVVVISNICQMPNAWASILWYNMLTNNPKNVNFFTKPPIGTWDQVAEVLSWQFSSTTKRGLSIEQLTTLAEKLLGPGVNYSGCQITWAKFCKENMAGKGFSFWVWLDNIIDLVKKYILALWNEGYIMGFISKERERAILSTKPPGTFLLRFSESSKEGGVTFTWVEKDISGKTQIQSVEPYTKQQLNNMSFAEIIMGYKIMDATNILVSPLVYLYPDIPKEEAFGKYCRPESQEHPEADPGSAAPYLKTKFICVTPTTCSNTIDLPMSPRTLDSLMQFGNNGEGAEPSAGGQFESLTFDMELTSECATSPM
Cellular tumor antigen p53 (Homo sapiens), sequence (P04637 whole entry, looked up): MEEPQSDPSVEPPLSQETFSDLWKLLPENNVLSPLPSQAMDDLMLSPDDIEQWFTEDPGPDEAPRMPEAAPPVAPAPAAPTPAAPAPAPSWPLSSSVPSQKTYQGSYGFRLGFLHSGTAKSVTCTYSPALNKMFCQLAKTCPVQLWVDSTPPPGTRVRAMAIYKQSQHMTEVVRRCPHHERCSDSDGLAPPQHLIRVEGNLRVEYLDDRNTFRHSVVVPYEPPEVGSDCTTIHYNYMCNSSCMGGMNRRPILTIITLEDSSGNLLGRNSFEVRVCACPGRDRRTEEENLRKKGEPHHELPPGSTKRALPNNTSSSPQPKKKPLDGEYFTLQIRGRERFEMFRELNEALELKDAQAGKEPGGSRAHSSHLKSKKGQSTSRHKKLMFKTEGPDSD
Nuclear factor NF-kappa-B p105 subunit (Homo sapiens), sequence (P19838 whole entry, looked up): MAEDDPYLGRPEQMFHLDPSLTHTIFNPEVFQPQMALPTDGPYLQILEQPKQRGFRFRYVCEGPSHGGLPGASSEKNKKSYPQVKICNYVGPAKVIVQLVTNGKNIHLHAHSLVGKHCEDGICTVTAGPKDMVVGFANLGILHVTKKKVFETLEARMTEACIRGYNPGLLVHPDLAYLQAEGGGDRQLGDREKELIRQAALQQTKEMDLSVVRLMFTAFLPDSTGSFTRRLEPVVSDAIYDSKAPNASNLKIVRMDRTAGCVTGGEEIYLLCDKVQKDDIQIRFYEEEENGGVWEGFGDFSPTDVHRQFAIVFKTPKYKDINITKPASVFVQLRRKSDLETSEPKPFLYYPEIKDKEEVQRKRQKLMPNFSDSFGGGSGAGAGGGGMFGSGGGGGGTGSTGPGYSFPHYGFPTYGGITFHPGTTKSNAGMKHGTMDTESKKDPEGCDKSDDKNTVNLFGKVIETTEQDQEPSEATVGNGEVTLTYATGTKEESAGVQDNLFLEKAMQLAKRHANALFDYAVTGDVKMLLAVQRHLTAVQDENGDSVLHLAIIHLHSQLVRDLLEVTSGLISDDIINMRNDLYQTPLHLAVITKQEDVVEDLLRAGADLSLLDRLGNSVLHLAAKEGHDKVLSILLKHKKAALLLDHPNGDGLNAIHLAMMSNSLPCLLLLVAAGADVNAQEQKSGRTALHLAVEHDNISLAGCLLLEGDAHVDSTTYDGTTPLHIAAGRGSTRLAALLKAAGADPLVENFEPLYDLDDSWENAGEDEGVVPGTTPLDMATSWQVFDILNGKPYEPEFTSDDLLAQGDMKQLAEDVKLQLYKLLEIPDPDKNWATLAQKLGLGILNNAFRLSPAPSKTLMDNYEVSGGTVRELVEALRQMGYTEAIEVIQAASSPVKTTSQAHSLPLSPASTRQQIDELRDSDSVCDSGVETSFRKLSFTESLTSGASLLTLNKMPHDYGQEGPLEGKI

For the compound `CS/C(C)=N/OC(=O)N(C)SN(C)C(=O)O/N=C(\C)SC`, the outcome in the assay with MYC, MYC (gene 4609) is “inactive”; in assay [1], “inactive”; in assay [2], “inactive”; in assay [3], “inactive”; in assay [4], “inactive”; in assay [5] it was “inactive”. Moreover, the compound was classed as inactive in [6], in assay [7], in assay [8], in assay [9], in assay [10] and in assay [11]. The outcome in assay [12] was “inactive”; in [13], “inactive”; with TIMP1, TIMP1 (gene 7076), “inactive”; in assay [14], “inactive”; in [15], “inactive”; in assay [16], “inactive”.

For the compound `O=C(O)COc1nc(Cl)c(Cl)cc1Cl`, the outcome with MYC, MYC (gene 4609) is “inactive”; in [2], “inactive”; in [3] it was “inactive”; in assay [4], “inactive”; in assay [5] it was “inactive”; in assay [7], “inactive”. The compound was classed as inactive in [8], in assay [9], in assay [10], in [11], in assay [12] and in assay [13]. The call in assay [14], in [15] and in [16] was inactive. Also, the values for the AC50 in assay [1] and in [6] were 3.29 µM (active) and 51 µM (active), respectively.

As to `CCCCNC(=O)OCC#CI`, the outcome in the assay with MYC, MYC (gene 4609) was “inactive”; in [17] it was “inactive”; in [1], “inactive”; in assay [3], “inactive”; in assay [4], “inactive”; in assay [5] it was “inactive”. Besides, the result in assay [6], in assay [7], in assay [8], in [9], in [10] and in assay [13] was inactive. In addition, the result in assay [18], in [14] and in [16] was inactive. Also, the concentration at half-maximal activity (AC50) in [11], in assay [12] and in assay [15] was 50 µM (active) throughout.

The values above are taken from PubChem BioAssay (EPA / NIEHS).
